According to PubChem BioAssay (Tox21):
Unmarked numbers belong to inactive results. Entries that show only a call come without a potency. Calls of active or inactive are those of the source. Unless noted, calls come from the whole dose curve; as a rule, active = well fitted curve in the direction sought with a large enough effect in the repeat runs; inconclusive = weak or mixed curves; inactive = no such curve, though single readings can be large; an effect the other way counts as inactive or inconclusive.

Legend:
[1] = qHTS assay to identify small molecule antagonists of the thyroid receptor (TR) signaling pathway (AID 743065); note: series mostly up to about 70 µM; nearly all actives have a fitted effect of over 55% in size
In short: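 GH3.TRE-Luc rat pituitary cells (two TREs driving luciferase) were dosed with compound, then stimulated with 1 nM T3 (final) for 23.5 h at 37 C. ONE-Glo luminescence was the read-out, with CellTiter-Fluor fluorescence as the cytotoxicity counter-screen.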

[2] = test system: thyroid hormone receptor (rat, GH3 cells); assay: qHTS assay to identify small molecule agonists of the thyroid receptor (TR) signaling pathway (AID 743066; calls by dose curve)
[3] = qHTS assay to identify small molecule antagonists of the estrogen receptor alpha (ER-alpha) signaling pathway - cell viability counter screen (AID 743074; calls by dose curve;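 note: HEK293 cells carrying ER-alpha-UAS-bla reporter stimulated with 17beta-estradiol; nearly all actives have a fitted effect of over 45% in size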; note: potency is the fitted concentration of half-maximal effect)
[4] = qHTS assay to identify small molecule antagonists of the estrogen receptor alpha (ER-alpha) signaling pathway using the BG1 cell line - cell viability counter screen (AID 743081);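 note: compound given together with 17beta-estradiol as the ER stimulus; series mostly up to about 70 µM; nearly all actives have a fitted effect of over 45% in size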
Aromatase (Homo sapiens) = Aromatase (Homo sapiens) (UniProt P11511); assay: qHTS assay to identify aromatase inhibitors (AID 743083); note: series mostly up to about 70 µM; nearly all actives have a fitted effect of over 55% in size
[5] = qHTS assay to identify aromatase inhibitors - cell viability counter screen (AID 743084);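 note: cells stimulated with testosterone during compound exposure; nearly all actives have a fitted effect of over 55% in size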
[6] = target: Aryl hydrocarbon receptor (Homo sapiens) (UniProt P35869); assay: qHTS assay to identify small molecule that activate the aryl hydrocarbon receptor (AhR) signaling pathway (AID 743085);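 note: HG2L7.5c1 human HepG2 liver cells with stably integrated DRE-driven firefly reporter; series mostly up to about 70 µM; nearly all actives have a fitted effect of over 15% in size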
In short: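 Reporter assay in engineered HepG2 line HG2L7.5c1, whose plasmid carries twenty dioxin responsive elements upstream of firefly luciferase. Treatment lasted 24 h at 37C; ONE-Glo luminescence gauged induction.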

[7] = target: Peroxisome proliferator-activated receptor gamma (Homo sapiens) (UniProt P37231); assay: qHTS assay to identify small molecule agonists of the peroxisome proliferator-activated receptor gamma (PPARg) signaling pathway (AID 743094; active = well fitted activation curve with a large enough effect in the signal ratio in the repeat runs, not every such curve was filed as active; inconclusive = weak or mixed curves, or effect the other way; inactive = no such curve, though single readings can be large or run the other way; the % refers to the signal ratio)
In short: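 Stably transfected HEK293H cells (GeneBLAzer PPARg UAS-bla) were incubated with test substances for 17 h at 37C after a 5 h pre-incubation; beta-lactamase activity was then detected by FRET substrate fluorescence.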

[8] = target: Peroxisome proliferator-activated receptor gamma (Homo sapiens) (UniProt P37231); assay: qHTS assay to identify small molecule antagonists of the peroxisome proliferator-activated receptor gamma (PPARg) signaling pathway (AID 743191; calls by dose curve; note: series mostly up to about 63 µM; nearly all actives have a fitted effect of over 30% in size)
In short: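 GeneBLAzer PPARg UAS-bla HEK293H cells, 5 h post-plating, exposed to compounds 17 h at 37C. LiveBLAzer B/G FRET substrate added for 1 h at room temperature; beta-lactamase reporter read by fluorescence intensity.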

[9] = qHTS assay to identify small molecule antagonists of the peroxisome proliferator-activated receptor gamma (PPARg) signaling pathway - cell viability counter screen (AID 743194); note: nearly all actives have a fitted effect of over 55% in size
In short: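 Cytotoxicity counter screen in PPARg-bla HEK293H cells, same wells as reporter assay. Compounds plus 50 nM rosiglitazone (final) for 17 h at 37 C, then viability read by CellTiter-Glo luminescence.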

[10] = qHTS assay for small molecule agonists of the antioxidant response element (ARE) signaling pathway (AID 743202; active = well fitted activation curve with a large enough effect in the signal ratio in the repeat runs, not every such curve was filed as active; inconclusive = weak or mixed curves, or effect the other way; inactive = no such curve, though single readings can be large or run the other way; the % refers to the signal ratio; note: potency is the fitted concentration of half-maximal effect)
In short: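 ARE-bla HepG2 cells (beta-lactamase reporter under the antioxidant response element), plated 5 hours, then exposed to compounds 16 hours at 37 C. LiveBLAzer B/G FRET substrate added for 2 hours at room temperature; fluorescence intensity read.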

[11] = qHTS assay to identify small molecule agonists of the peroxisome proliferator-activated receptor delta (PPARd) signaling pathway - cell viability counter screen (AID 743211); note: nearly all actives have a fitted effect of over 55% in size
In short: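 Multiplexed format: after the 2 h room-temperature LiveBLAzer B/G FRET step, CellTiter-Glo was added to the same wells. Luminescence after 30 min gave cell viability; compound exposure was 17 h at 37C.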

[12] = qHTS assay for small molecule agonists of the antioxidant response element (ARE) signaling pathway - cell viability counter screen (AID 743203; calls by dose curve; note: nearly all actives have a fitted effect of over 55% in size)
In short: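 Cells (ARE-bla HepG2, 2,000/well) receive DMSO-dissolved compounds after a 5 hrs rest. Plates incubate 16 hrs at 37C/5% CO2. CellTiter-Glo luminescence is then recorded after 30 min at room temperature.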

[13] = qHTS assay for small molecule activators of the heat shock response signaling pathway (AID 743210; active = well fitted activation curve with a large enough effect in the signal ratio in the repeat runs, with a control signal flat, not every such curve was filed as active; inconclusive = weak or mixed curves; the % refers to the signal ratio; note: series mostly up to about 63 µM)
In short: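 HSE-bla HeLa cells (beta-lactamase reporter under heat shock response elements), plated overnight, then exposed to compounds 5 h at 37 C; LiveBLAzer B/G FRET substrate added, 2.5 h at room temperature, fluorescence intensity read.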

[14] = qHTS assay for small molecule activators of the heat shock response signaling pathway - cell viability counter screen (AID 743209); note: nearly all actives have a fitted effect of over 50% in size
In short: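 Quantitative HTS format, Tox21 10K library. HeLa cells carrying an HSE-driven beta-lactamase reporter were treated 5 h at 37 C, then assessed for viability by CellTiter-Glo luminescence.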

[15] = target: Estrogen receptor (Homo sapiens) (UniProt P03372); assay: qHTS assay to identify small molecule antagonists of the estrogen receptor alpha (ER-alpha) signaling pathway (AID 743069; active = well fitted curve in the direction sought with a large enough effect in the signal ratio in the repeat runs, not every such curve was filed as active; inconclusive = weak or mixed curves, or effect the other way; inactive = no such curve, though single readings can be large or run the other way; the % refers to the signal ratio)
In short: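 HEK293 ER-alpha-UAS-bla GripTite cells, held overnight in 2% charcoal-stripped FBS, 5,000 cells/well, preincubated 4 h, then compound plus 17beta-estradiol for 18 h at 37C. Beta-lactamase read by LiveBLAzer B/G FRET substrate, 2 h at room temperature.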

[16] = target: Estrogen receptor (Homo sapiens) (UniProt P03372); assay: qHTS assay to identify small molecule agonists of the estrogen receptor alpha (ER-alpha) signaling pathway (AID 743075; calls by dose curve; note: potency is the fitted concentration of half-maximal effect)
[17] = target: Estrogen receptor (Homo sapiens) (UniProt P03372); assay: qHTS assay to identify small molecule agonists of the estrogen receptor alpha (ER-alpha) signaling pathway using the BG1 cell line (AID 743079); note: nearly all actives have a fitted effect of over 20% in size; note: potency is the fitted concentration of half-maximal effect
[18] = qHTS assay to identify small molecule antagonists of the estrogen receptor alpha (ER-alpha) signaling pathway using the BG1 cell line (AID 743080; calls by dose curve;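 note: BG1 cells stimulated with 17beta-estradiol alongside compound; series mostly up to about 70 µM; nearly all actives have a fitted effect of over 25% in size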)
In short: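 Luciferase inhibition measured with ONE-Glo after 30 min at RT in BG1Luc4E2 cells given test compounds and 17beta-estradiol for 21.5 h at 37 C; CellTiter-Fluor viability read in the same wells beforehand.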

[19] = qHTS assay to identify small molecule that activate the aryl hydrocarbon receptor (AhR) signaling pathway - cell viability counter screen (AID 743086);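 note: HepG2 liver cells carrying the AhR DRE luciferase reporter; series mostly up to about 70 µM; nearly all actives have a fitted effect of over 45% in size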
In short: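 HepG2-AhR-luc (HG2L7.5c1) cells, 4000/well, treated 24 h at 37 C with compound; viability measured as CellTiter-Fluor fluorescence after 30 min in the same wells as the luciferase read.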

Aromatase (Homo sapiens), sequence (P11511 whole entry, looked up): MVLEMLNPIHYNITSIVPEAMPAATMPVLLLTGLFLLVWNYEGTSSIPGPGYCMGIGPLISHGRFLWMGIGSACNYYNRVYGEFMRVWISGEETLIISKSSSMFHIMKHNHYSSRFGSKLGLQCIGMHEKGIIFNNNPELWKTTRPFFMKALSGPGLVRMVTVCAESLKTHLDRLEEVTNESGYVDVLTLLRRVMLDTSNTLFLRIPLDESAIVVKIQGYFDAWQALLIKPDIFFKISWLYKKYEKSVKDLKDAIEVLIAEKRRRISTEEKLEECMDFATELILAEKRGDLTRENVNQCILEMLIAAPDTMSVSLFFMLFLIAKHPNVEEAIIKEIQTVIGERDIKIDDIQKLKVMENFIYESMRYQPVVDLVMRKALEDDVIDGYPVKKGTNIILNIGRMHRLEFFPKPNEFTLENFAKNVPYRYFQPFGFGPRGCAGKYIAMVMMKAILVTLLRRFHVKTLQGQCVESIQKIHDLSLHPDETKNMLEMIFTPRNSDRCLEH
Peroxisome proliferator-activated receptor gamma (Homo sapiens), sequence (P37231 whole entry, looked up): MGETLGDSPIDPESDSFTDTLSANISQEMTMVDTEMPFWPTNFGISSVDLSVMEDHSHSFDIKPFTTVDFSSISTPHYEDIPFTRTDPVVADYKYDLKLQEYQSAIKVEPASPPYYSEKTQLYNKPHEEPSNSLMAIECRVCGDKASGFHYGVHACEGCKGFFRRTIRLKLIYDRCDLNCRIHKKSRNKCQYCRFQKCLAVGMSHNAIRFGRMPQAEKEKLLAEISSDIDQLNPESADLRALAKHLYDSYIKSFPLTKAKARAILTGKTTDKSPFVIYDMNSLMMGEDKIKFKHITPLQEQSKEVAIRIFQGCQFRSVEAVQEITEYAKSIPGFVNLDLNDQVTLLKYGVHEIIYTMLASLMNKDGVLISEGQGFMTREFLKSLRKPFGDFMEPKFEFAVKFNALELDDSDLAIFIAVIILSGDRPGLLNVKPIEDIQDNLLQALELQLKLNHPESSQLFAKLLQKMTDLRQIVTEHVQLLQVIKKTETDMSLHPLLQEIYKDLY
Estrogen receptor (Homo sapiens), sequence (P03372 whole entry, looked up): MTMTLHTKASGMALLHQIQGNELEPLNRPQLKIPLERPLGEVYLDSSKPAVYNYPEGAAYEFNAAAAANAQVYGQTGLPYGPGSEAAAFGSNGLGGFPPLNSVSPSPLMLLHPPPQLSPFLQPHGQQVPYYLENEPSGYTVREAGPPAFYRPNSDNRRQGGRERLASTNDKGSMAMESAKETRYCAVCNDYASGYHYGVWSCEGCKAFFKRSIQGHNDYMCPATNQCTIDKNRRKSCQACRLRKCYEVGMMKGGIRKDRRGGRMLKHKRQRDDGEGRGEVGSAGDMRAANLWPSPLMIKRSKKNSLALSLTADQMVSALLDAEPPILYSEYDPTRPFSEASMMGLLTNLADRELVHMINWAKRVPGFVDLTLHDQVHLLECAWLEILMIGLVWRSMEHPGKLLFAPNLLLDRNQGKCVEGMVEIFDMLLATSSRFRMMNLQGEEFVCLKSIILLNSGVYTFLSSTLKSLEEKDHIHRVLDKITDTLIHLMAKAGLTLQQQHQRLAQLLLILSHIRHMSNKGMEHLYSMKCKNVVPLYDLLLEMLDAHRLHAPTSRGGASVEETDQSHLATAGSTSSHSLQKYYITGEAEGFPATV
Aryl hydrocarbon receptor (Homo sapiens), sequence (P35869 whole entry, looked up): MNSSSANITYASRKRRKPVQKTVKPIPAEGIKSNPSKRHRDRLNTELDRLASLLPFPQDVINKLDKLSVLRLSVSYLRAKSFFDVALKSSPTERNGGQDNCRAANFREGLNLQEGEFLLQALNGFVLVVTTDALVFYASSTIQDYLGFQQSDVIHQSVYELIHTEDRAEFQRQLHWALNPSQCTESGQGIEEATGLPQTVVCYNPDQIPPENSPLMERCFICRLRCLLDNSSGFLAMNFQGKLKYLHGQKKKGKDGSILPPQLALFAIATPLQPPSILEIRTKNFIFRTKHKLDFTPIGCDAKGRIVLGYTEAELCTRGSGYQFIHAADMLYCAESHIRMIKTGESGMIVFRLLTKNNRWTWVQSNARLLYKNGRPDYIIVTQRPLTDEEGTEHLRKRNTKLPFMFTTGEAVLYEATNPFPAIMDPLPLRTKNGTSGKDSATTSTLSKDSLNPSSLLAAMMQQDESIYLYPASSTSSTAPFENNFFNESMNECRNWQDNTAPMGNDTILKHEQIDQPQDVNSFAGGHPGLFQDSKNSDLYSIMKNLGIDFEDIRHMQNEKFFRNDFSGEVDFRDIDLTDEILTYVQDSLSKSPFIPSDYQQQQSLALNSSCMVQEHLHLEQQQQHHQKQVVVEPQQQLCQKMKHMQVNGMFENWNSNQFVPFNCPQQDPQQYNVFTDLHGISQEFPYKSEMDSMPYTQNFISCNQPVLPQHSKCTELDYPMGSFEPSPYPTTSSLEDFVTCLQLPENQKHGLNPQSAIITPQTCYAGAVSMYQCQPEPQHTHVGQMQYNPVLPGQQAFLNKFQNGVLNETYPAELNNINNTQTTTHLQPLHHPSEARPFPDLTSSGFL

Row | Structure (SMILES) | Potency [1] | Potency [2] | Potency [3] | outcome [4] | Potency (Aromatase (Homo sapiens)) | outcome [5] | Potency [6] | outcome [7] | outcome [8] | outcome [9] | Potency [10] | outcome [11] | outcome [12] | outcome [13] | Potency [14] | outcome [15] | Potency [16] | Potency [17] | Potency [18] | outcome [19]
1 | COC(=O)c1ccccc1Cl | inactive | inactive | inactive | inactive | inactive | inactive | inactive | inactive | inactive | inactive | inactive | inactive |  |  |  |  |  |  |  | 
2 | CNCCc1ccccn1 | inactive | inactive | inactive | inactive | inactive | inactive | inactive |  |  | inactive | inactive | inactive | inactive | inactive |  |  |  |  |  | 
3 | O=C1Nc2ccccc2C1=O | inactive | inactive | inactive | inactive | inactive | inactive |  | inactive |  |  | 27.1 µM (active) |  | inactive | inactive | inactive |  |  |  |  | 
4 | CC(C)(C)C(=O)CC(=O)C(C)(C)C |  | inactive | inactive | inactive | inactive | inactive | inactive | inactive | inactive | inactive |  |  | inactive |  | inactive | inactive | inactive | inactive | inactive | inactive
5 | O=C(O)CCC(=O)Nc1ccc(S(=O)(=O)Nc2nccs2)cc1 | inactive | inactive | inactive | inactive | inactive | inactive | inactive | inactive | inactive | inactive | inactive | inactive | inactive | inactive | inactive |  |  |  |  | 
6 | O=S(=O)(O)c1cc(I)c(O)c2ncccc12 | inactive | inactive | inactive | inactive | inactive | inactive |  | inactive | inactive |  |  | inactive | inactive | inactive | inactive |  |  |  |  | inactive
7 | CCOc1ccccc1OCCN[C@H](C)Cc1ccc(OC)c(S(N)(=O)=O)c1 | inactive | inactive | inactive | inactive | inactive | inactive | inactive |  |  |  | inactive | inactive | inactive |  | inactive |  |  |  |  | inactive
8 | CCCC(C)C(O)CC (centres undefined) | inactive | inactive | inactive | inactive | inactive | inactive | inactive |  |  |  | inactive | inactive | inactive |  |  |  |  |  |  | inactive
9 | Cc1nnc(C(=O)NC(C)(C)c2nc(C(=O)NCc3ccc(F)cc3)c(O)c(=O)n2C)o1 | inactive | inactive | inactive | inactive |  |  |  |  |  | inactive |  | inactive | inactive | inactive | inactive |  |  |  |  | inactive
10 | CC(C)OC(=O)C(C(=O)OC(C)C)=C1SC=CS1 | inactive | inactive | inactive | inactive | inactive | inactive | inactive |  | inactive |  |  | inactive | inactive |  | inactive |  |  |  |  | 
11 | COC(=O)c1c(C)cc(O)c(C)c1O | inactive |  | inactive | inactive | inactive | inactive | inactive |  | inactive |  | inactive | inactive | inactive | inactive |  |  |  | 68.6 µM (active) |  | inactive
12 | CCCCOCCCC |  | inactive | inactive | inactive | inactive | inactive | inactive | inactive |  | inactive | inactive | inactive | inactive | inactive | inactive | inactive | inactive | inactive | inactive | inactive
13 | CC(O)CCCCn1c(=O)c2c(ncn2C)n(C)c1=O (centres undefined) |  | inactive | inactive | inactive | inactive | inactive | inactive | inactive | inactive |  | inactive |  | inactive | inactive | inactive | inactive | inactive | inactive | inactive | inactive
14 | CCCCCC(=O)CC | inactive | inactive | inactive | inactive | inactive | inactive | inactive | inactive |  |  | inactive | inactive |  |  | inactive |  |  |  |  | 
15 | O=C(O)CCCCCCCCCC(=O)O |  | inactive | inactive | inactive | inactive | inactive | inactive |  | inactive |  | inactive | inactive |  |  | inactive | inactive | inactive | inactive | inactive | 
16 | C=CCOC(=O)CCCCCCCC |  | inactive | inactive | inactive | inactive | inactive | inactive | inactive |  | inactive | inactive | inactive |  |  | inactive | inactive | inactive | inactive | inactive | inactive
17 | O=C(c1ccccc1)c1cccc(O)c1 |  | inactive | inactive | inactive | inactive | inactive | inactive | inactive |  |  |  | inactive | inactive | inactive |  |  | 49.7 µM [inconclusive] (active) | 15.6 µM (active) |  | inactive
18 | O=C1CC2(CCCC2)CC(=O)N1CCNCC1COc2ccccc2O1 (centres undefined) |  | inactive | 21.3 µM (active) | inactive | inactive |  | inactive |  |  | inactive | inactive |  |  |  | inactive |  |  |  |  | 
19 | c1coc(Cn2cccc2)c1 |  | inactive | inactive | inactive | inactive | inactive | inactive |  |  | inactive |  | inactive | inactive |  |  | inactive | inactive | inactive | inactive | inactive
20 | CCOCCOCCOC(C)=O |  | inactive | inactive | inactive | inactive | inactive | inactive |  |  | inactive | inactive |  | inactive | inactive | inactive |  |  |  |  | 
21 | CC(C)=CCC/C(C)=C\C#N |  |  | inactive | inactive | inactive | inactive | inactive | inactive | inactive | inactive | inactive | inactive | inactive |  | inactive | inactive | inactive | inactive | inactive | 
